Only some compounds are listed: those with a hit (about 5.4% of all), similar ones and a draw of the others.
LASV entry inh: qHTS for Inhibitors of binding or entry into cells for Lassa Virus | 1.2% of 300,000 active | Lassa virus pseudotype entry inhibition, cell reporter | Potency, µM (doses to about 37.9 µM), actives largely listed as inhibitors | AID 540256, 2011; calls by dose curve; tested in HEK293 cells; also: nearly all actives have a fitted effect of over 50% in size
VACV Venus inh: qHTS for Stage-Specific Inhibitors of Vaccinia Orthopoxvirus: Venus Reporter Primary qHTS | AID 720580, 2013 | 0.46% of 330,000 active | Potency, µM (top dose mostly 36.5 µM), usual class: inhibitors | Vaccinia virus Venus reporter expression, fluorescence; calls by dose curve; tested in A549 cells; also: nearly all actives have a fitted effect of over 30% in size
Vaccinia mCherry: qHTS for Stage-Specific Inhibitors of Vaccinia Orthopoxvirus: mCherry Reporter Primary qHTS; Vaccinia virus mCherry reporter infection, fluorescence; Potency, µM (highest dose often 36.5 µM), hits mostly inhibitors; 0.63% of 310,000 active; AID 720579, 2013; calls by dose curve; tested in A549 cells; also: nearly all actives have a fitted effect of over 35% in size
Sm TGR block: qHTS Assay for the Inhibitors of Schistosoma Mansoni Peroxiredoxins | purified TGR, DTNB reduction, TNB absorbance 405 nm | 3% of 360,000 active | AID 485364, 2010 | Potency, µM (doses to about 114 µM), most hits filed as inhibitors; active = well fitted inhibition curve with a large enough effect; inconclusive = small, poorly fitted or top-dose-only effect; inactive = no such curve, though single readings can be large or run the other way; also: nearly all actives have a fitted effect of over 60% in size
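First, TGR (20 nM dispensed) and NADPH were mixed with compound. Second, a 15 min room-temperature incubation followed. Third, further NADPH and then DTNB were added to start the reaction. Finally, TNB absorbance was monitored kinetically.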
FMDV antiviral: High Throughput Screening for Foot and Mouth Disease Virus Antivirals | FMDV antiviral cell-based qHTS | 1.2% of 410,000 active | Potency, µM (titrated, usually from 57.9 µM), usual class: inhibitors; calls by dose curve; tested in HEK293T cells; also: read-out not given here; nearly all actives have a fitted effect of over 45% in size
MARV entry inh: qHTS for inhibitors of binding or entry into cells for Marburg Virus; Marburg virus pseudotyped entry inhibition, cell reporter; Potency, µM (top dose mostly 37.8 µM), most hits filed as inhibitors; 1.8% of 300,000 active; AID 540276, 2011; calls by dose curve; tested in HEK293 cells
Numbers stand for hits; . = inactive; ? = inconclusive; / = no result given; ! = not active in a repeat; [ ] = remark or other dose.

SMILES	LASV entry inh	VACV Venus inh	Vaccinia mCherry	Sm TGR block	FMDV antiviral	MARV entry inh
C#CCN(C[C@@H]1[C@@H](OC(=O)NCc2ccccc2F)[C@@H](OC(=O)NCc2ccccc2F)Cn2c(=O)ccc(=O)n21)S(=O)(=O)c1ccc(C)cc1	/	7.1µM	?	/	14µM	/
CCOc1ccc2ncc(S(=O)(=O)c3ccccc3)c(N3CCN(c4ccc(OC)cc4)CC3)c2c1	?	.	.	.	.	?
CC(C)Cc1ccc(CN2CCCC(NC(=O)c3ccoc3)C2)cc1 (centres undefined)	?	.	.	.	.	?
CC1CC(C)CN(CC(=O)N2CCCc3c2c(=O)oc2ccc(OCc4ccccc4)cc32)C1 (centres undefined)	?	?	.	.	?	10µM
CCOC(=O)N1CCc2c(sc(NCc3ccc(N(C)C)cc3)c2C(=O)Nc2ccc(OC)cc2)C1	?	.	.	.	.	/
COc1ccccc1-c1ncn(Cc2cccc(-c3ccccc3)c2)c1CC(C)C	/	?	?	/	28µM	/
Cc1cc(OCC(=O)Nc2cccc(S(=O)(=O)N3CCCCC3)c2)ccc1Cl	/	/	/	.	.	/
O=C1CC(N2CCN(S(=O)(=O)c3ccccc3)CC2)C(=O)N1c1ccccc1 (centres undefined)	/	/	/	50µM	.	/
O=C(Nc1nc2ccccc2s1)c1ccc([N+](=O)[O-])o1	/	/	/	.	.	/
COc1ccc(NC(=O)CC2C(=O)N(C)C(=S)N2CCc2ccccc2F)cc1 (centres undefined)	?	.	.	/	.	?
Cc1cc2c(c(=O)n1Cc1cccnc1)C(Cc1ccccc1)C(C#N)=C(N)O2 (centres undefined)	.	.	/	.	.	.
Cc1ccc2c(c1)cc(C(=O)NCc1ccccc1)n2C	?	.	?	.	.	0.631µM
COc1cccc(C2c3[nH]c4ccccc4c3CCN2Cc2cccn2-c2ncccn2)c1 (centres undefined)	/	/	/	?	.	/
Cc1nn2cc(-c3ccc(-c4ccccc4)cc3)nc2s1	11µM	.	/	.	.	?
COc1ccccc1OCCn1cc(/C=N/NC(=O)c2ccncc2)c2ccccc21	?	.	.	.	?	.
Cc1ccc(C(=O)Nc2ccc3c(c2)OCO3)cc1	?	.	.	.	.	?
O=C(COc1ccc(Nc2ccccc2)cc1)Nc1ccncc1	?	.	?	45µM	?	.
CN(C(=O)CCl)C1CCCc2ccccc21 (centres undefined)	/	/	/	11µM	16µM	/
Cn1cnc(S(=O)(=O)N2CCC(C(=O)NCc3ccc(Cl)cc3)CC2)c1	.	.	.	.	.	/
CCOC(=O)c1ccc(-c2ccc(CO)o2)cc1	.	?	.	35.5µM	.	?
Cc1c(Cl)cccc1NC(=O)CCS(=O)(=O)c1ccc2c(c1)CC(C)N2C(=O)C1CC1 (centres undefined)	?	.	.	.	.	/
CC(=O)N1c2ccccc2NC2=C(C(=O)CCC2)C1c1ccco1 (centres undefined)	.	.	.	35µM	.	.
CN1Cc2c(N3CCOCC3)nc3sc(C(=O)c4ccc(Br)cc4)c(N)c3c2CC1(C)C	?	.	6.31µM	.	.	?
COc1cc(C(=O)Nc2nnc(S(=O)(=O)N(C)c3ccccc3)s2)cc(OC)c1OC	.	.	.	.	.	/
CCc1c(-c2ccccc2)nc2ccccc2c1C(=O)NCCc1ccccc1	?	.	.	.	.	/
SMILES	LASV entry inh	VACV Venus inh	Vaccinia mCherry	Sm TGR block	FMDV antiviral	MARV entry inh
CCOP(=O)(CCP(=O)(OCC)OCC)OCC.C[CH2][Sn]([Cl])([Cl])[CH2]C	13µM	.	.	/	2.8µM	?
CCOC(=O)C1CCC(CN(Cc2c(Cl)cccc2Cl)S(=O)(=O)c2ccc(F)c(C)c2)CC1 (centres undefined)	?	.	.	.	.	/
Cc1ccc(C)c(N2CCN(S(=O)(=O)c3ccc4c(c3)CCCN4C(=O)C3CCC3)CC2)c1	.	.	.	.	?	/
CC(C)OCCCNC(=O)CSc1c2c(nc3ccc(Cl)cc13)CCCC2	.	.	.	.	?	.
Cc1ccccc1C(=O)NC(=S)NCCc1ccccc1	.	.	.	7.08µM	.	.
CC1Cc2ccccc2N1S(=O)(=O)c1cnc(Cl)c(Br)c1 (centres undefined)	/	/	/	7.9µM	?	/
CN(C)c1oc(-c2ccccc2Cl)nc1C#N	.	.	.	.	.	.
O=c1c2cnn(-c3ccc(Cl)cc3)c2ncn1Cc1cccc(C(F)(F)F)c1	.	.	.	.	.	.
CCN(CCc1ccccc1)c1ccc2c(c1)C1CC2CCN1C(=O)OCc1ccccc1 (centres undefined)	/	?	.	/	.	/
CNC(=O)c1cccc(C#Cc2cncnc2Nc2ccc(OCc3cccc(F)c3)c(Cl)c2)c1	0.791µM	/	/	/	/	/
C=CCC[C@@H](Cc1ccc(F)cc1)C(=O)OC[C@@H](Cc1c[nH]c2ccccc12)NC(=O)[C@H](CC=C)CC(=O)N(CCO)Cc1ccccc1	/	14µM	?	/	?	/
COc1ccccc1N1CCN(CCCC(=O)c2ccc(F)cc2)CC1	/	.	.	.	.	/
Cn1cnc([N+](=O)[O-])c1Oc1ccc2ccccc2c1	?	7.94µM	6.31µM	14.1µM	17.8µM	?
CN(Cc1ccccc1)C(=O)c1nc(-c2ccc(Cl)cc2)n2c1CCCCC2	.	.	.	.	.	/
CC1(C)CC(CC(=O)Nc2ccc([N+](=O)[O-])cc2)C(=O)O1 (centres undefined)	.	.	.	.	.	.
O=C(Nc1nc2ccc(Cl)cc2s1)c1ccco1	11µM	.	.	.	.	?
COc1cc(N2CCN(C(C)C)CC2)ccc1Nc1nc(Nc2cccc3ncccc23)c2cc[nH]c2n1	20µM	/	/	/	/	/
Cc1cccc(C(=O)NC2CC3CCCC(C2)N3Cc2ccccc2)c1 (centres undefined)	.	.	.	.	.	3.16µM
Cc1cc(C)cc(CO[C@H]2C=C[C@@H](c3ccccc3)O[C@H]2CO)c1	/	/	/	/	/	.
O=S(=O)(c1ccc2c(c1)OCCO2)N1CCC(c2nc3ccccc3[nH]2)CC1	.	/	/	.	?	?
O=C1CCC2=C(CC(O)=C(O)C2)O1	/	/	/	/	/	.
COc1ccc(-c2nc3ccccc3o2)cc1NC(=O)c1ccc(-c2ccc(Br)cc2)o1	.	.	.	.	.	/
C=CCc1ccc(OCCCN2CCCC(C)C2)c(OC)c1 (centres undefined)	.	/	/	.	.	?
CC(C)C1Nc2c(O)cc(Cl)c([N+](=O)[O-])c2C2C=CCC21 (centres undefined)	/	/	/	7.1µM	?	/
O=c1c2[nH]c3ccccc3c2nc2n1CCCS2	?	.	.	.	.	.
SMILES	LASV entry inh	VACV Venus inh	Vaccinia mCherry	Sm TGR block	FMDV antiviral	MARV entry inh
CCOC(=O)C1=C(C)C(c2ccc(OC)cc2)NC(=S)N1 (centres undefined)	.	/	/	.	.	.
CCc1ccccc1N1CC(c2nc3ccccc3n2CCOc2ccc(Cl)c(C)c2)CC1=O (centres undefined)	?	?	.	.	28.2µM	?
Cc1cccc(C(=O)Nc2ccccc2OCc2cc(=O)n3cc(C)ccc3n2)c1	.	.	.	.	.	/
O=C(Nc1ccc(F)c(Cl)c1)C1CCCN(c2ncnc3onc(-c4ccc(F)cc4)c23)C1 (centres undefined)	.	.	.	50.1µM	.	/
O=C1CCC/C1=C\c1ccccc1	/	.	.	45µM	.	/
CN(C)c1ccc2c(c1)OC(N)=C(C#N)C2c1cccc(F)c1 (centres undefined)	?	/	/	.	?	2.1µM

Compound activity from PubChem.
